PvdQ inh = P. aeruginosa PvdQ acylase inhibition. inhibition, % at 10 µM. AID 488965. purified PvdQ acylase, fluorescence plate reader. 340,000 tested, 0.063% active; in the data active means inhibition above about 30%, passing the limit was not always enough; inconclusive means no clear call, values can overlap the other calls
esBAF inh = blocks esBAF chromatin remodeling in mouse ES cells; 350,000 tested, 2% active; AID 602393; reporter increase, % at 12.5 µM; Bmi1-luciferase knock-in reporter, 24 h; 100% = twice the neutral-well signal; in the data active means activation above about 40%; inconclusive means no clear call, values can overlap the other calls;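 further: a rise in the Bmi1 reporter signal indicates esBAF inhibition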
Glyco luc inh = N-linked glycosylation inhibition | 360,000 tested, 0.23% active | reporter increase, % at 12.5 µM | D54 ERlucT glycosylation luciferase reporter, 24 h; percent of 100 nM tunicamycin response | AID 588692;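 active means mean luciferase reporter signal, scaled so untreated is 0 and the glycosylation-blocking control 100, at or above a set limit in every replicate; inconclusive means mean reaches the limit but not every replicate does; inactive means mean below the limit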;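 further: luciferase carries N-glycosylation sites so blocking glycosylation raises the light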
Vif imaging = inhibitors of HIV Vif; HEK293T cells, Vif self-association by quenched fluorescence, imaging, 24 h; inhibition, % at 7.49 µM; 340,000 tested, 0.35% active; in the data active means inhibition above about 50%, passing the limit was not always enough; inconclusive means no clear call, values can overlap the other calls; inactive means below about 31%
MITF TRPM1 HTS = activators of MITF-driven TRPM1 promoter activity in SK-MEL-5 cells; SK-MEL-5 TRPM1-promoter luciferase, 24 h; % of positive control, neutral wells = 0; activation, % at 12.5 µM; 300,000 tested, 0.75% active; AID 588334;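 active means mean activation of at least 80% with every replicate also reaching 80%; inconclusive means mean reaches 80% but some replicate falls short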
Wnt act = activates Wnt/beta-catenin signaling in a reporter cell assay; activator, plate reader; AID 743398; activation, % at 9.35 µM; 300,000 tested, 1.2% active; in the data active means activation above about 30%, passing the limit was not always enough; inconclusive means no clear call, values can overlap the other calls
Numbers stand for hits; n = inactive; u = inconclusive; x = no result given. Compounds with a hit are over-represented: about 2.9% of the library has one in this group of screens.

SMILES | PvdQ inh | esBAF inh | Glyco luc inh | Vif imaging | MITF TRPM1 HTS | Wnt act
O=[N+]([O-])c1ccc(O)c(C=Nc2ccc3c(c2)OCO3)c1 | n | 41.4 | n | n | n | 33.8
CO[C@@H]1CN(C)C(=O)c2ccc(NS(=O)(=O)c3cn(C)cn3)cc2OC[C@@H](C)N(CC2CC2)C[C@@H]1C | x | n | x | x | x | x
CN1CCN(C(c2ccc(Cl)cc2)c2cc(Cl)c3cccnc3c2O)CC1 (stereo not drawn) | n | n | 33 | n | n | n
CS(=O)(=O)Nc1ccc2c(c1)[C@@H]1C[C@H](CC(=O)NCc3cccc(F)c3)O[C@@H](CO)[C@@H]1O2 | x | n | x | x | x | x
Clc1cccc(N/N=C/c2ccncc2)c1 | n | x | n | n | 101 | n
O=C(Cc1cccs1)Nc1ccc(-c2nc3ccccc3[nH]2)cc1 | n | x | 33 | n | n | x
COc1ccc(C(=O)c2c[nH]c3ccccc23)cc1 | n | 61 | n | n | 86 | n
c1ccc2c(c1)COc1c3cc4c(cc3nn1-2)OCO4 | x | n | n | n | x | n
Nc1cc(C(=O)c2ccccc2)ccc1N1CCOCC1 | n | 52 | n | n | x | u
CCCC(=O)Nc1ccc2c(c1)C(=O)N(C)[C@H]1CC[C@@H](CC(=O)NC3CCCC3)O[C@H]1CO2 | x | n | x | x | x | x
O=C(Nc1ccccc1)N(O)c1ccc(Cl)cc1 | n | 68 | n | n | n | x
COc1cc(NC(=O)c2ccc(N3CCCC3=O)cc2)cc(OC)c1 | n | 59.0 | n | n | n | n
COc1ccc(NC(=O)Nc2ccc(N(C)C)cc2)cc1 | n | n | n | n | n | 65
O=C(c1ccccc1)N1C[C@H]2[C@@H](c3ccccc31)[C@H](CO)N2S(=O)(=O)c1ccccc1 | x | n | x | x | x | x
CCOC(=O)/C(=C/c1ccc(OC(=O)c2ccncc2)cc1)C(C)=O | n | x | n | n | n | 45.7
COc1ccc(-c2cn(CC[C@@H]3CC[C@@H](N)[C@H](CO)O3)nn2)cc1 | x | n | x | x | x | x
CCOC(=O)c1cnn2c(C)cc(-c3ccccc3)nc12 | n | x | n | n | x | 42.8
CCNC(=S)N/N=C/c1sc(N2CCCCC2)nc1-c1cccs1 | n | x | n | 69 | n | n
Cc1cccc(N2CCN(S(=O)(=O)c3ccc(-c4ccc(=O)[nH]n4)o3)CC2)c1C | n | n | 40 | n | n | n
Cc1ccc(NS(=O)(=O)c2ccc3c(c2)n(C)c(=O)n3C)cc1C | n | n | n | n | x | n
CCOC(=O)c1cc(-c2ccc3c(c2)OCCO3)n[nH]1 | n | x | n | n | n | n
CCOc1cc(-c2noc(N)c2C(=O)OC)cc(OCC)c1OCC | n | n | n | n | n | x
COc1ccc(C(=S)Nc2ccc(C)cc2)cc1 | n | x | n | x | 109 | x
COc1ccc(N2CCN(c3ccc(NC(=O)/C=C\C(=O)O)cc3)CC2)cc1 | n | n | n | n | n | 45
COc1ccc(CN(C)C[C@@H]2Oc3ccc(NC(=O)CCC(F)(F)F)cc3C(=O)N([C@H](C)CO)C[C@H]2C)cc1 | x | n | x | x | x | x
SMILES | PvdQ inh | esBAF inh | Glyco luc inh | Vif imaging | MITF TRPM1 HTS | Wnt act
CCN(CC)C(=O)c1cnn(-c2ccccc2)c1NC(=O)c1ccco1 | n | n | n | n | n | n
CCCc1ccc2oc(C(=O)N3CCC[C@H]3CO)c(C)c2c1 | n | 57 | n | n | n | n
Cc1ccccc1CNC(=O)Nc1ccc(Cl)cc1 | n | 61 | n | n | n | n
COc1ccc(-c2csc(C(C)(O)c3ccccc3)n2)cc1 (stereo not drawn) | x | 59.9 | n | n | x | n
COc1cc2sc(NC(=O)c3ccco3)nc2cc1Cl | n | 51.6 | n | n | n | u
CCCCSc1ncc(C(=O)OCC)c(N)n1 | n | n | n | n | 112 | x
Cc1cc(O)c(NC(=O)c2ccc(Br)o2)cc1C | n | 67 | n | n | n | u
C[C@@H]1CN([C@H](C)CO)C(=O)Cc2cc(NC(=O)Nc3ccc4c(c3)OCO4)ccc2O[C@@H]1CN(C)S(=O)(=O)c1cccs1 | x | n | x | x | x | x
O=C(COc1ccc(Cl)cc1Cl)Nc1ccc(Cl)cn1 | n | n | n | n | 96 | n
Cc1ccc(C(=O)CCC2CCCCC2=O)cc1 (stereo not drawn) | n | 45.3 | n | n | n | n
C[C@@H]1CN([C@@H](C)CO)C(=O)c2cc(N(C)C)ccc2O[C@@H](C)CCCCO[C@@H]1CN(C)C(=O)Nc1ccc(C(F)(F)F)cc1 | x | n | x | x | x | x
O=C(Nc1ccccc1)C1=C[C@@H](c2ccc(C(F)(F)F)cc2)C[C@@H](OCCCCO)O1 | n | 50 | n | n | n | n
CCCC(=O)Nc1ccc2c(c1)C(=O)N(C)C[C@@H](OC)[C@@H](C)CN(CC1CCOCC1)[C@H](C)CO2 | x | n | x | x | x | x
COc1ccc(C2=Nc3ccccc3NC(=O)C2N(C(=O)c2cnc(C)cn2)c2ccc(N3CCOCC3)cc2)cc1 (stereo not drawn) | x | 48 | n | n | x | n
CCCNC(=O)Nc1ccc2c(c1)C(=O)N(C)[C@@H]1CC[C@@H](CC(=O)NCCCN(C)C)O[C@@H]1CO2 | x | n | x | x | x | x
COc1ccc(COc2ccc3ccc(=O)oc3c2)cc1 | n | 55.8 | n | n | 118.2 | n
Cc1noc(C)c1NC(=O)Nc1ccc2c(c1)C(=O)N([C@@H](C)CO)C[C@@H](C)[C@@H](CN(C)S(=O)(=O)c1ccc(F)cc1)OCCCC[C@H](C)O2 | x | n | x | x | x | x
C[C@H](CO)N1C[C@H](C)[C@H](CN(C)C(=O)[C@H](Cc2ccccc2)N(C)C)OCc2ccccc2-c2c(n(C)c3ccccc23)C1=O | x | n | x | x | x | x
Cc1cccc(NC(=O)c2ccc(-c3ccccc3[N+](=O)[O-])o2)c1 | n | n | n | n | n | n
O=[N+]([O-])c1ccc(OCCCOc2cccc3cccnc23)cc1 | n | n | n | n | n | n
NC(=O)c1cnn(-c2cc(Oc3ccccc3)ncn2)c1N | n | n | n | n | 87 | n
O=[N+]([O-])c1ccc(COc2cccc3cccnc23)cc1 | n | 82.9 | n | n | 93.4 | n
C[C@H](CO)N1C[C@H](C)[C@@H](CN(C)Cc2ccc(F)cc2)Oc2ncc(C#CCN(C)C)cc2C1=O | x | n | x | x | x | x
COc1ccccc1CNC(=O)C[C@H]1CC[C@H]2[C@@H](COC[C@@H](O)CN2C(=O)Nc2ccc(Cl)cc2)O1 | x | n | x | x | x | x
CC(C)(C)NC(=S)NNC(=O)c1ccc2ncccc2c1 | n | 56.6 | n | n | n | n
SMILES | PvdQ inh | esBAF inh | Glyco luc inh | Vif imaging | MITF TRPM1 HTS | Wnt act
C[C@H](CO)N1C[C@H](C)[C@H](CN(C)Cc2ccc(C(=O)O)cc2)OCCCC[C@H](C)Oc2ccc(NC(=O)Nc3ccccc3)cc2C1=O | x | n | x | x | x | x
Cc1cccc(/C=C/C(=O)c2ccc(N3CCOCC3)cc2)c1 | x | x | x | x | x | n
CCOC(=O)Nc1ccc(OC)c([N+](=O)[O-])c1 | n | n | n | n | n | n
c1csc(C2Nc3ccccc3-c3nc4ccccc4n32)c1 (stereo not drawn) | n | x | n | x | n | 80
CCOc1ccc(/C=N/Nc2ccccc2)cc1 | n | n | n | n | n | n
Cc1c(C(=O)/C=C/N(C)C)nnn1-c1ccc(F)c(Cl)c1 | x | x | n | n | x | n
Cn1c(C(=O)Nc2ccc3c(c2)OCO3)cc2sccc21 | n | n | n | n | n | x
Cc1nnc2ccc(-c3ccc(NS(=O)(=O)c4ccc(F)cc4F)cc3)nn12 | n | x | n | 71 | n | n
